Source: PubChem BioAssay
Active and inactive are the calls of the source.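 How the source made its calls, unless noted: active means fluorescence slope after compound addition differing from the mean of all screened samples at 99.7% confidence, in either direction; inactive means the rest.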

How the values were obtained:
[1] = inhibitors of TNFa-induced NFkB p65 translocation, primary screen, imaging, HUVEC, MLSMR starter and 10KST1 sets (AID 438;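 active means inhibition above 20% together with a positive visual image hit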;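 further: compound added about 3h40 before a 20 min TNFalpha stimulation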;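 on inhibition: signal is the nuclear over cytoplasmic p65 intensity ratio per well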); conditions: HUVEC TNFa-induced p65 nuclear translocation; cell count: measured here: nuclei count (cytotoxicity indicator), at 2.08 µM; inhibition: at 2 µM, stronger effect = higher value, 0% TNFa-plus-vehicle, 100% no-TNFa wells
[2] = reduction of polyQ htt aggregates in cells – imaging, exon1htt(103Q)mCFP cells, high-content imaging, primary screen (AID 483;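 active means visual image review flags a hit and inhibition of aggregation exceeds 20%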;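 further: compound exposure lasted 3 days before fixation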;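 on nuclei count: percent of the per-plate median nuclei count of sample wells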); conditions: exon1htt(103Q)mCFP cell line, aggregate imaging, at 2 µM; inhibition of aggregation: stronger effect = higher value; nuclei count: measured here: cell count, toxicity
[3] = endothelial E-selectin expression blockers – imaging, HUVEC, immunofluorescence, MLSMR starter and 10KST1 sets, primary screen (AID 487;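 active means visually confirmed hit in the image check and inhibition above 20%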;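 on inhibition: signal is fraction of cell area covered by stained E-selectin grains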;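 on nuclei count: 100% = median nuclei count of all wells on the same plate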); conditions: HUVEC TNFalpha-induced E-selectin immunofluorescence imaging, at 2 µM; inhibition: stronger effect = higher value; nuclei count: measured here: cell number, toxicity
[4] = target: Voltage-gated potassium channel subunit beta-2 (Rattus norvegicus) (UniProt P62483); assay: inhibitors of rat Kvbeta2 reductase activity – biochemical, NADPH fluorescence, primary screen (AID 622;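 active means fluorescence slope higher than the sample average by over 3 SD, cut at about -0.22 in these data, passing the limit was not always enough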;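 further: slope of raw intensity against log time taken from 70 to 1610 s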); conditions: recombinant KvBeta, 4-cyanobenzaldehyde reduction, at 10 µM, stronger effect = higher value
Chain of Voltage-gated potassium channel subunit beta-2 (Rattus norvegicus) (P62483 whole entry, looked up): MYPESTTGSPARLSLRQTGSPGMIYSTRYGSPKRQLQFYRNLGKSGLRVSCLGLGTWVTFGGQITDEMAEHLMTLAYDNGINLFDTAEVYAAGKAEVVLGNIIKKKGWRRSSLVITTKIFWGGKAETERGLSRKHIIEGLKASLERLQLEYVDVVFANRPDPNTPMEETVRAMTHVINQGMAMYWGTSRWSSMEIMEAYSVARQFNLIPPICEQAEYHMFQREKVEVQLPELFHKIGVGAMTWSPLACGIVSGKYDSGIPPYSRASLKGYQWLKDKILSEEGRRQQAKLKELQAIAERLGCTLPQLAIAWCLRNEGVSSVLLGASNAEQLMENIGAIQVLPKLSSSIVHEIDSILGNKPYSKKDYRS

[5] = target: Voltage-gated potassium channel subunit beta-2 (Rattus norvegicus) (UniProt P62483); assay: enhancers of rat Kvbeta2 NADPH turnover – biochemical, NADPH fluorescence, primary screen (AID 623;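 active means NADPH fluorescence slope more negative than the mean of all samples by about 3 SD, 99.7% confidence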;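 further: fluorescence intensity change per second fitted from 20 to 320 s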); conditions: Recombinant KvBeta, NADPH fluorescence decrease slope, 10 min; at 10 µM; stronger effect = lower value
[6] = target: Alpha-2C adrenergic receptor (Homo sapiens) (UniProt P18825); assay: compounds altering alpha2C-coupled GIRK flux – cell-based, HEK293 alpha2C/GIRK1/2, thallium flux, primary screen (AID 624); conditions: thallium flux BTC fluorescence, at 10 µM, actives lie on both sides;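 further: slope of fluorescence ratio to pre-addition baseline per second over 15 to 24 s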
Chain of Alpha-2C adrenergic receptor (Homo sapiens) (P18825 whole entry, looked up): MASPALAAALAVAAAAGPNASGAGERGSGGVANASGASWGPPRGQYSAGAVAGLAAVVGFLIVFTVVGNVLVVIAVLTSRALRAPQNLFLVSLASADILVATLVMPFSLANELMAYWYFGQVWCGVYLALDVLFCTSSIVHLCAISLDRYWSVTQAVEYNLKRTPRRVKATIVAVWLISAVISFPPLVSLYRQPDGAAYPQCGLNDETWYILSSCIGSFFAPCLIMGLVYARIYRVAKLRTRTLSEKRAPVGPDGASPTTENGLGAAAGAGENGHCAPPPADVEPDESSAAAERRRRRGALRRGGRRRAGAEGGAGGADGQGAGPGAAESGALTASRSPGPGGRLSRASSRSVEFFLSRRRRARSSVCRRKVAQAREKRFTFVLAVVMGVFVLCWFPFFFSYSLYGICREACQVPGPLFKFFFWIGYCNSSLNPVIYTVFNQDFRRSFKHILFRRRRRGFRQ

[7] = blockers of RIG-like receptor reporter activation – cell-based, Sendai virus stimulus, luciferase, 10K MLSCN set, TLR/RLR signaling modifier project, primary screen (AID 602276;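 active means inhibition at or above 50% at 10 µM; inactive means inhibition below 50%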;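 further: firefly luciferase from ISG56 promoter only with Renilla not read in this screen; 0% = Sendai virus plus DMSO and 100% = medium plus DMSO without virus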); conditions: HEK293 RL24 IRF3 luciferase reporter, at 10 µM, stronger effect = higher value
[8] = TLR3 IRF3 reporter activation blockers – cell-based, poly I:C stimulus, luciferase, 10K MLSCN set, primary screen (AID 602277;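 active means inhibition of the reporter signal at or above 50%; inactive means inhibition below 50%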); conditions: HEK293-TLR3 RL24 IRF3 luciferase reporter, at 10 µM, stronger effect = higher value

Compound	cell count [1]	inhibition [1]	inhibition of aggregation [2]	nuclei count [2]	inhibition [3]	nuclei count [3]	fluorescence slope [4]	NADPH fluorescence slope [5]	slope [6]	inhibition [7]	inhibition [8]
O=C(CN1C(=O)C2C3C=CC(C3)C2C1=O)NCc1ccc2c(c1)OCO2 (stereo not drawn)	421	7.5% (inactive)	8.3% (inactive)	102%	-109% (inactive)	104%	-0.601 (inactive)	1.2e-05 (inactive)	0.00636 (inactive)	-4.21% (inactive)	6.98% (inactive)
Cc1csc(NC(=O)CCCSc2nc3ccccc3s2)n1	387	0.9% (inactive)	0.5% (inactive)	97.4%	-33.8% (inactive)	110%	-0.594 (inactive)	-2.4e-05 (inactive)	0.00267 (inactive)	23.5% (inactive)	26.7% (inactive)
CCn1cc(C(=O)NC2CCc3ccccc32)c(=O)c2ccc(C)nc21 (stereo not drawn)	727	-2.2% (inactive)	-0.4% (inactive)	100%	-37% (inactive)	110%	-0.559 (inactive)	2.4e-05 (inactive)	0.00594 (inactive)	7.46% (inactive)	13.4% (inactive)
COCCn1nnnc1C(C(C)C)N1CCN(C(=O)c2ccco2)CC1 (stereo not drawn)	314	1.6% (inactive)	10% (inactive)	85.2%	-23.9% (inactive)	121%	-0.511 (inactive)	4.3e-05 (inactive)	0.00753 (inactive)	-9.3% (inactive)	-17.2% (inactive)
COc1ccc(OCC(O)Cn2c(Br)nc3c2c(=O)[nH]c(=O)n3C)cc1 (stereo not drawn)	221	2.4% (inactive)	15.5% (inactive)	74.9%	-39.9% (inactive)	155%	-0.6 (inactive)	-3.5e-05 (inactive)	0.00397 (inactive)	35% (inactive)	27.6% (inactive)
OC(CN1CCN(c2ccccn2)CC1)Cn1c2ccccc2c2ccccc21 (stereo not drawn)	386	5.1% (inactive)	7.2% (inactive)	104%	-14.4% (inactive)	107%	-0.472 (inactive)	5.1e-05 (inactive)	0.00493 (inactive)	1.54% (inactive)	21.8% (inactive)
CCn1c(SCC(=O)c2ccc(OC)cc2)nnc1C(C)NC(=O)c1ccc(OC)cc1 (stereo not drawn)	449	-1.8% (inactive)	2.6% (inactive)	96.2%	-41.9% (inactive)	129%	-0.409 (inactive)	2.1e-05 (inactive)	0.00558 (inactive)	-3.91% (inactive)	9.81% (inactive)
CCCSc1nnc(-c2ccccc2NC(=O)CC)c(=O)[nH]1	632	-9.3% (inactive)	-17.5% (inactive)	86.8%	-43.8% (inactive)	96.6%	-0.412 (inactive)	-4.2e-05 (inactive)	0.00431 (inactive)	4.4% (inactive)	-2.41% (inactive)
CCOc1ccc(-c2nnn(CC(=O)N3CCN(c4ccc(F)cc4)CC3)n2)cc1OCC	583	-9.5% (inactive)	-17.1% (inactive)	119%	25% (inactive)	101%	-0.642 (inactive)	-1.5e-05 (inactive)	0.00403 (inactive)	16.8% (inactive)	14% (inactive)
CCOC(=O)CSc1nc2c(c(-c3ccc(C)o3)c1C#N)CCCC2	430	-4.4% (inactive)	-20.4% (inactive)	100%	-63.3% (inactive)	128%	-0.447 (inactive)	-9.4e-05 (inactive)	0.00861 (inactive)	10.2% (inactive)	18.3% (inactive)
Cc1csc(SCc2nc3sc4c(c3c(=O)[nH]2)CCC4)n1	562	1.9% (inactive)	0.1% (inactive)	116%	-229% (inactive)	171%	-0.553 (inactive)	-1.4e-05 (inactive)	0.00536 (inactive)	13% (inactive)	1.21% (inactive)
CCOc1cc(C(=O)NCc2ccncc2)cc(OCC)c1OCC	596	1.6% (inactive)	3.9% (inactive)	100%	-121% (inactive)	114%	-0.407 (inactive)	-4.6e-05 (inactive)	0.00658 (inactive)	7.46% (inactive)	18.3% (inactive)
CCCN1CC23C=CC(O2)C(C(=O)O)C3C1=O (stereo not drawn)	833	-8.7% (inactive)	-27.3% (inactive)	109%	-58.4% (inactive)	124%	-0.518 (inactive)	-8.6e-07 (inactive)	0.00688 (inactive)	6.27% (inactive)	15.9% (inactive)
CC(C)CCN1CC(C(=O)NCc2ccccc2)CC1=O (stereo not drawn)	538	2.2% (inactive)	2.7% (inactive)	121%	-57.7% (inactive)	108%	-0.288 (inactive)	-1.6e-05 (inactive)	0.00611 (inactive)	30.7% (inactive)	14.3% (inactive)
CCOc1ccc(-c2nc(C#N)c(NCc3ccc4c(c3)OCO4)o2)cc1	801	1.8% (inactive)	-13.1% (inactive)	93.8%	-56.3% (inactive)	120%	-0.581 (inactive)	-4.4e-05 (inactive)	0.00619 (inactive)	-4.94% (inactive)	-18.3% (inactive)
CC(C)C[C@H](NC(=O)Nc1cccc(C(F)(F)F)c1)C(=O)O	393	-9.8% (inactive)	9.1% (inactive)	70.6%	-25.5% (inactive)	97.8%	-0.493 (inactive)	4.1e-05 (inactive)	0.00499 (inactive)	-1.3% (inactive)	6.75% (inactive)
C=CCn1c(SCc2cccc(C#N)c2)nnc1-c1ccccc1O	658	-2.3% (inactive)	5.6% (inactive)	102%	-18.9% (inactive)	110%	-0.574 (inactive)	1.6e-05 (inactive)	0.00698 (inactive)	27.6% (inactive)	46% (inactive)
c1ccc(-c2nnc(CSc3nncs3)o2)cc1	322	16.3% (inactive)	-19% (inactive)	110%	-49.2% (inactive)	106%	-0.402 (inactive)	-2e-05 (inactive)	0.00275 (inactive)	-21.1% (inactive)	-78.9% (inactive)
CC1(C)CC(=O)c2cnc(NC(=O)CCc3ccccc3)nc2C1	608	-15.9% (inactive)	-15.3% (inactive)	112%	-24.7% (inactive)	119%	-0.365 (inactive)	9.1e-06 (inactive)	0.00293 (inactive)	14.3% (inactive)	33% (inactive)
O=C1c2ccccc2C(=O)N1CCC(=O)N1CCc2ccccc21	359	5.9% (inactive)	22.4% (inactive)	92.8%	-71.6% (inactive)	109%	-0.393 (inactive)	-2.1e-05 (inactive)	0.005 (inactive)	-1.4% (inactive)	-26.2% (inactive)
CCOC(=O)c1sc(N)c(C(=O)OCC)c1COC(=O)C1CC(=O)N(Cc2ccco2)C1 (stereo not drawn)	780	2.9% (inactive)	-82.9% (inactive)	104%	-33.4% (inactive)	116%	-0.526 (inactive)	-4.5e-05 (inactive)	0.00648 (inactive)	-20.6% (inactive)	-13.3% (inactive)
Cc1ccc(-n2ncc3c(=O)n(CC(=O)N4CCCc5ccccc54)cnc32)cc1C	227	-2.8% (inactive)	10.4% (inactive)	93.3%	9.3% (inactive)	87.8%	-0.346 (inactive)	-6.2e-05 (inactive)	0.00504 (inactive)	-13.9% (inactive)	-13.7% (inactive)
CC(Sc1nc(-c2ccccc2)cc(C(F)(F)F)n1)C(=O)N1CCC(C(N)=O)CC1 (stereo not drawn)	446	7.2% (inactive)	8.9% (inactive)	97.1%	-45.8% (inactive)	126%	-0.455 (inactive)	-8.9e-05 (inactive)	0.00612 (inactive)	17.5% (inactive)	24.5% (inactive)
CC1=C(C(=O)N2CCCCC2)C2(CCC(C)CC2)OC1=O (stereo not drawn)	759	-1.1% (inactive)	-11.5% (inactive)	118%	-27.8% (inactive)	120%	-0.524 (inactive)	-1.1e-05 (inactive)	0.00741 (inactive)	15.2% (inactive)	20.4% (inactive)
Oc1ccccc1-c1nnc(COc2ccc(Cl)cc2Cl)o1	766	-8.5% (inactive)	-1.7% (inactive)	127%	-23.4% (inactive)	113%	-0.54 (inactive)	-2.9e-05 (inactive)	0.00718 (inactive)	-0.185% (inactive)	-1.08% (inactive)
CC1=C(C(=O)OC2CCCCC2)C(c2cccnc2)n2ncnc2N1 (stereo not drawn)	271	-9.3% (inactive)	10.8% (inactive)	77.6%	21.9% (inactive)	34.7%	-0.327 (inactive)	-6.6e-06 (inactive)	0.00388 (inactive)	7.24% (inactive)	26.4% (inactive)
COC(=O)CN1C(=O)C(O)(CC(=O)c2ccc(Cl)cc2)c2ccccc21 (stereo not drawn)	605	-0.8% (inactive)	-5.5% (inactive)	110%	-40.7% (inactive)	102%	-0.372 (inactive)	2.5e-05 (inactive)	0.00594 (inactive)	17.2% (inactive)	36% (inactive)
CN1CC=C2C(C#N)=C(N)C(C#N)(C#N)C(Cc3ccccc3)C2C1 (stereo not drawn)	556	10% (inactive)	0.5% (inactive)	81.2%	-7.7% (inactive)	102%	-0.507 (inactive)	-2.1e-05 (inactive)	0.0052 (inactive)	4.84% (inactive)	8.81% (inactive)
